# Results: the supplement of paper PMC10037445
# Values joined by “and” are separate entries in the source; they are usually repeats but may differ in a detail not shown here. Identical values can stand only once. In all, about 2,900 compounds were measured (“IRF Lucia reporter activity, fold change vs agonist alone”: median about 0.9, highest 2% from about 2.8 on). Only a selection was taken, and the highest values are over-represented in it overall.
# Legend:
# RAW-Dual [1] = assay: IRF Lucia reporter activity, fold change vs agonist alone; cytotoxicity flag (confluency mask): not cytotoxic; higher = enhanced IRF activity
# In short: (§1)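 Supernatant from RAW-Dual macrophages was read after 20 hours for IRF by QuantiLuc luminescence and for NF-κB by QuantiBlue absorbance at 620 nm. The cells (50,000 cells/well in DMEM, 384-well plates, 37 °C, 5% CO2) had received 50 nL of library stock by pin tool and, 1 h later, a PRR agonist. Reporter activity is expressed relative to agonist-alone wells as fold change, and wells were flagged cytotoxic if IncuCyte confluency was under 70% of agonist controls in both mask sets.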
# RAW-Dual [2] = assay: IRF Lucia reporter activity, fold change vs agonist alone; higher = enhanced IRF activity; conditions: agonist: MPLA (TLR4) […]
# In short: as §1
# RAW-Dual [3] = assay: IRF Lucia reporter activity, fold change vs agonist alone; cytotoxicity flag (confluency mask): cytotoxic (confluency <70% of control); higher = enhanced IRF activity
# In short: as §1
# [4] = agonist: 3'3'-cGAMP (STING) 10 ug/mL
# [5] = library stock concentration (final ~1000-fold dilution): 10 mM, cytotoxicity flag (confluency mask): not cytotoxic
smiles,measurement,setting,value
CCCCCCCCCCCCCC(=S)NCCCCC(NC(=O)OCc1ccccc1)C(=O)Nc1ccccc1 (centres undefined) (library stock concentration (final ~1000-fold dilution): 10 mM),IRF Lucia reporter activity,RAW-Dual [1]; [4],0.949
same,IRF Lucia reporter activity,RAW-Dual [1]; agonist: LPS (TLR4) 0.1 ug/mL,1.09
COc1ccc2cc(-c3[nH]c(-c4ccc(S(C)=O)cc4)nc3-c3ccncc3)ccc2c1 (centres undefined),IRF Lucia reporter activity,RAW-Dual [2]; [5],0.798
CC(C)N(CCC(c1ccccc1)c1cc(CO)ccc1O)C(C)C (centres undefined),IRF Lucia reporter activity,RAW-Dual [2]; [5],0.986
CN1CCC(COc2cnc(-c3cccc(Cn4nc(-c5cccc(C#N)c5)ccc4=O)c3)nc2)CC1,IRF Lucia reporter activity,RAW-Dual [2]; [5],1.37
OCCn1cc(-c2ccc3c(c2)CC/C3=N\O)c(-c2ccncc2)n1 (library stock concentration (final ~1000-fold dilution): 10 mM),IRF Lucia reporter activity,RAW-Dual [1]; [4],0.614
same,IRF Lucia reporter activity,RAW-Dual [1]; agonist: LPS (TLR4) 0.1 ug/mL,0.658
CN(C)CCOc1ccc(-c2nc(-c3ccncc3)c(-c3ccc4c(c3)CC/C4=N\O)[nH]2)cc1,IRF Lucia reporter activity,RAW-Dual [2]; [5],1.04
CN(C)CCOc1ccc(-c2nc(-c3ccncc3)c(-c3ccc4c(c3)CC/C4=N\O)[nH]2)cc1 (library stock concentration (final ~1000-fold dilution): 10 mM),IRF Lucia reporter activity,RAW-Dual [1]; [4],0.992
same,IRF Lucia reporter activity,RAW-Dual [1]; agonist: LPS (TLR4) 0.1 ug/mL,3.04
CN1CCC(COc2cnc(-c3cccc(Cn4nc(-c5cccc(C#N)c5)ccc4=O)c3)nc2)CC1 (library stock concentration (final ~1000-fold dilution): 10 mM),IRF Lucia reporter activity,RAW-Dual [1]; [4],0.676
same,IRF Lucia reporter activity,RAW-Dual [1]; agonist: LPS (TLR4) 0.1 ug/mL,3.96
CN1CCC(CNc2ccc3ncc(-c4cccc(OC(F)(F)F)c4)n3n2)CC1,IRF Lucia reporter activity,RAW-Dual [2]; [5],1.07
CN1CCC(CNc2ccc3ncc(-c4cccc(OC(F)(F)F)c4)n3n2)CC1 (library stock concentration (final ~1000-fold dilution): 10 mM),IRF Lucia reporter activity,RAW-Dual [1]; [4],1.03
same,IRF Lucia reporter activity,RAW-Dual [1]; agonist: LPS (TLR4) 0.1 ug/mL,0.089
CC(C)CCn1c(CN2CCN(C(=O)C3CC3)CC2)nc2c1c(=O)n(C)c(=O)n2C (library stock concentration (final ~1000-fold dilution): 10 mM),IRF Lucia reporter activity,RAW-Dual [1]; [4],0.987
same,IRF Lucia reporter activity,RAW-Dual [1]; agonist: LPS (TLR4) 0.1 ug/mL,0.989
COc1ccc2cc(-c3[nH]c(-c4ccc(S(C)=O)cc4)nc3-c3ccncc3)ccc2c1 (centres undefined) (library stock concentration (final ~1000-fold dilution): 10 mM),IRF Lucia reporter activity,RAW-Dual [1]; [4],0.0441
same,IRF Lucia reporter activity,RAW-Dual [1]; agonist: LPS (TLR4) 0.1 ug/mL,0.466
OCCn1cc(-c2ccc3c(c2)CC/C3=N\O)c(-c2ccncc2)n1,IRF Lucia reporter activity,RAW-Dual [2]; [5],0.784
CC(C)N(CCC(c1ccccc1)c1cc(CO)ccc1O)C(C)C (centres undefined) (library stock concentration (final ~1000-fold dilution): 10 mM),IRF Lucia reporter activity,RAW-Dual [1]; [4],0.857
same,IRF Lucia reporter activity,RAW-Dual [1]; agonist: LPS (TLR4) 0.1 ug/mL,0.982
CCCC1CC(C(=O)NC(C(C)Cl)C2OC(SC)C(OP(=O)(O)O)C(O)C2O)N(C)C1 (centres undefined) (library stock concentration (final ~1000-fold dilution): 10 mM water),IRF Lucia reporter activity,RAW-Dual [1]; [4],1.23
same,IRF Lucia reporter activity,RAW-Dual [1]; agonist: LPS (TLR4) 0.1 ug/mL,0.95
CCCC1CC(C(=O)NC(C(C)Cl)C2OC(SC)C(OP(=O)(O)O)C(O)C2O)N(C)C1 (centres undefined),IRF Lucia reporter activity,"RAW-Dual [2]; library stock concentration (final ~1000-fold dilution): 10 mM water, cytotoxicity flag (confluency mask): not cytotoxic",1.42
COC(=O)C1=C(C)NC(C)=C(C(=O)OCC(C)C)C1c1ccccc1[N+](=O)[O-] (centres undefined),IRF Lucia reporter activity,RAW-Dual [2]; [5],0.508
CCCC(=O)OCOC(=O)C1=C(C)NC(C)=C(C(=O)OC)C1c1cccc(Cl)c1Cl (centres undefined),IRF Lucia reporter activity,RAW-Dual [2]; [5],0.992
CCOC(=O)C1=C(COCCN)NC(C)=C(C(=O)OC)C1c1ccccc1Cl (centres undefined) (library stock concentration (final ~1000-fold dilution): 10 mM),IRF Lucia reporter activity,RAW-Dual [3]; [4],0.715 and 0.401
same,IRF Lucia reporter activity,RAW-Dual [3]; agonist: LPS (TLR4) 0.1 ug/mL,2.55 and 2.72
CCOC(=O)C1=C(C)NC(C)=C(C(=O)OC)C1c1cccc(Cl)c1Cl (centres undefined) (library stock concentration (final ~1000-fold dilution): 10 mM),IRF Lucia reporter activity,RAW-Dual [1]; [4],1.31
same,IRF Lucia reporter activity,RAW-Dual [1]; agonist: LPS (TLR4) 0.1 ug/mL,1.17
COC(=O)C1=C(C)NC(C)=C(C(=O)OC)C1c1ccccc1[N+](=O)[O-],IRF Lucia reporter activity,RAW-Dual [2]; [5],0.406
COC(=O)C1=C(C)NC(C)=C(C(=O)OC)C1c1ccccc1[N+](=O)[O-] (library stock concentration (final ~1000-fold dilution): 10 mM),IRF Lucia reporter activity,RAW-Dual [1]; [4],0.606
same,IRF Lucia reporter activity,RAW-Dual [1]; agonist: LPS (TLR4) 0.1 ug/mL,0.554
CCOC(=O)C1=C(COCCN)NC(C)=C(C(=O)OC)C1c1ccccc1Cl.O=S(=O)(O)c1ccccc1 (centres undefined),IRF Lucia reporter activity,"RAW-Dual [2]; library stock concentration (final ~1000-fold dilution): 10 mM, cytotoxicity flag (confluency mask): cytotoxic (confluency <70% of control)",3.36
CCOC(=O)C1=C(C)NC(C)=C(C(=O)OC)C1c1cccc(Cl)c1Cl (centres undefined),IRF Lucia reporter activity,RAW-Dual [2]; [5],1.08
COC(=O)C1=C(C)NC(C)=C(C(=O)OCC(C)C)C1c1ccccc1[N+](=O)[O-] (centres undefined) (library stock concentration (final ~1000-fold dilution): 10 mM),IRF Lucia reporter activity,RAW-Dual [1]; [4],0.585
same,IRF Lucia reporter activity,RAW-Dual [1]; agonist: LPS (TLR4) 0.1 ug/mL,0.872
CCCC(=O)OCOC(=O)C1=C(C)NC(C)=C(C(=O)OC)C1c1cccc(Cl)c1Cl (centres undefined) (library stock concentration (final ~1000-fold dilution): 10 mM),IRF Lucia reporter activity,RAW-Dual [1]; [4],1.02
same,IRF Lucia reporter activity,RAW-Dual [1]; agonist: LPS (TLR4) 0.1 ug/mL,0.873
CCOC(=O)C1=C(COCCN)NC(C)=C(C(=O)OC)C1c1ccccc1Cl.O=S(=O)(O)c1ccccc1 (centres undefined) (library stock concentration (final ~1000-fold dilution): 10 mM),IRF Lucia reporter activity,RAW-Dual [3]; [4],1.02
same,IRF Lucia reporter activity,RAW-Dual [3]; agonist: LPS (TLR4) 0.1 ug/mL,3.19
Cc1cccc(Nc2nc(NC3CCCCC3N)ncc2C(N)=O)c1.Cl.Cl (centres undefined) (library stock concentration (final ~1000-fold dilution): 10 mM),IRF Lucia reporter activity,RAW-Dual [3]; [4],0.0182
same,IRF Lucia reporter activity,RAW-Dual [3]; agonist: LPS (TLR4) 0.1 ug/mL,0.0241
